Source: PubChem BioAssay (NCI)
About 83,000 compounds went through this panel and 20% of them were active in at least one assay; those are over-represented in the sample as a whole.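 Compound tested at a single concentration for 48 hours in 96-well plates; a percent growth value below 10 was scored as active.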 Values without a mark were called inactive. Active and inactive are the calls of the source.

What follows are compounds tested on CAKI-1 renal (assay: NCI-60 one-dose screen, 48 h (100 = growth as untreated, 0 = no growth, -100 = all killed)). Details: 10 µM unless noted.
Description: Growth inhibition of the CAKI-1 human tumor cell line is measured as a screen for anti-cancer activity. Cells are grown in 96 well plates and exposed to the test compound for 48 hours. Compounds are tested at a single concentration, which is 10^-5 M for most compounds. The reported endpoint is percent growth (GI% or GIPRCNT), where numbers from 0 - 100% represent growth inhibition, and numbers from -100% - 0 represent cell death. For example, a value of 40 represents 60% growth inhibition. A value of 0 means no net growth occurred over the course of the experiment. A value of -40 indicates 40% of cells at the beginning of the experiment died by the end of the experiment. A value of -100 means all cells are dead at the end of the experiment.
NCI-60 Human Tumor Cell Lines Screen was performed using the standard one-dose NCI protocol, which is described in more detail at https://dtp.cancer.gov/discovery_development/nci-60/default.htm.
Compounds with GIPRCNT values below 10 were considered active. Activity score was based on GIPRCNT using the following formula: […]
Score is 0 for GIPRCNT values of 100 or above, 50 for GIPRCNT values of 0, and 100 for GIPRCNT values of -100.

SMILES | growth
Clc1cc(Cl)cc(N2N=C(c3cccc(Nc4ccncc4)c3)CC2c2ccccc2)c1 (stereo not given) | 27%
COc1cc(COC(=O)CCCCC[P+](c2ccccc2)(c2ccccc2)c2ccccc2)c(OC)c2c1OCO2 | 72.7%
Cn1c(COC(=O)NCCc2ccccn2)nc2c(N3CCOCC3)nc(Cl)nc21 | -78.9% (active)
Clc1nc(Nc2ccccc2)nc(Nc2ccccc2)n1 | 86.5%
O=c1[nH]c(=O)[nH]c(=S)[nH]1 | 94.9%
O=C1Nc2c(ccc(Cl)c2Cl)/C1=C/c1ccc([N+](=O)[O-])cc1 | 59.6%
Cc1c2c(cc[n+]1Cc1ccc(F)cc1)c1ccc(OCc3cccc(F)c3)cc1n2Cc1cccc(F)c1 | 60.2%
Cc1cc(C)n(Nc2nc3ccccc3[nH]c2=O)c(=O)c1C#N | 89.9%
Cn1/c(=N/NC(N)=S)ccc2ccccc21 | 95.7%
O=C1/C(=C\c2cn(Cc3ccccc3)c3ccc(Br)cc23)c2ccccc2N1c1c(Cl)cccc1Cl | 83%
O=C(O)CNC(=O)CN1C(=O)c2ccccc2C1=O | 95.9%
O=[N+]([O-])c1cccc(-c2nc(-c3ccc(Cl)cc3Cl)cn2-c2ccccc2)c1 | -68.8% (active)
CC(C)(O)C1CCCN1C(=O)c1ccccc1I (stereo not given) | 88.2%
COc1cc2ncnc(Nc3ccc(C(=O)/C=C/c4ccc(C(F)(F)F)cc4F)cc3)c2cc1OC | 88.2%
C(=C\c1n(Cc2ccc3ccccc3c2)c(-c2ccccc2)c(-c2ccccc2)[n+]1Cc1ccc2ccccc2c1)/c1ccccc1 | -100% (active)
c1ccc(C2CC(c3cccc(Nc4ccncc4)c3)=NN2c2ccccc2)cc1 (stereo not given) | 61.8%
COc1ccccc1-c1c(-c2ccc(Cl)cc2)c2cc3c(cc2[nH]c1=O)OCCO3 | 54.9%
CCCCCCOc1ccc(C(=N)N(CCCC)CCCC)c2ccccc12 | -83.7% (active)
Fc1ccc(-n2cc(COc3ncnc4sc5c(c34)CCCC5)nn2)cc1Cl | 92.7%
CCN(CC)S(=O)(=O)c1cccc([N+](=O)[O-])c1 | 91.3%

SMILES | growth
O=c1nc2n(nc1/C=C/c1ccco1)CC(c1ccc(Cl)cc1)=NN2 | 94%
O=C(CN1CCOCC1)Nc1ccc2ncnc(Nc3ccc(OCc4cccc(F)c4)c(Cl)c3)c2c1 | 45.8%
Cc1ccc(Nc2cc(=S)nc(N)[nH]2)cc1C | 90.5%
O=C(Nc1ccc(F)cc1)c1c(NC(=O)C(F)(F)F)sc2c1CCCCC2 | -19.1% (active)
Cc1cc(C)c(C=O)c(C)c1 | 94.1%
O=C(NCCN1CCOCC1)OCc1nc2nc(Cl)nc(N3CCOCC3)c2[nH]1 | 25.2%
O=C1NC(=S)NC(=O)C1=Cc1cn(Cc2ccccn2)c2ccccc12 | 7.91% (active)
Cc1ccc2nc3c(cc2c1)CSc1nnc(-c2ccc[nH]c2=S)n1N3 | 78.7%
NC(=S)N/N=C/c1ccc(OC(=O)COc2cc(Cl)c(Cl)cc2Cl)cn1 | 36.4%
CC1(C)[C@H](O)CC[C@]2(C)[C@@H]1CC[C@@]13C[C@@H](CC[C@H]12)[C@@](O)(CO)C3 | 97.8%
O=S(=O)(O)c1cc(O)c2c(N=Nc3ccc(Nc4ccccc4)c4c(S(=O)(=O)O)cccc34)cc(S(=O)(=O)O)cc2c1 | 99.4%
C=C(C)[C@@H]1CC[C@]2(C(=O)NCC(=O)OC)CC[C@]3(C)[C@H](CC[C@@H]4[C@@]5(C)Cc6c([nH]c7ccccc67)C(C)(C)[C@@H]5CC[C@]43C)[C@@H]12 | 58.6%
CCCCCCOc1ccc(/C=N/Nc2cc(C)nc3ccc(Br)cc23)cc1 | -72.4% (active)
Cc1ccccc1C(c1ccccc1)c1ccccc1C | 87.6%
O=C(CNCCO)Nc1ccc2ncnc(Nc3ccc(OCc4cccc(F)c4)c(Cl)c3)c2c1 | 63.3%
COC(=O)Nc1ccc(NC(=O)OC)cc1 | 93.4%
CN(C)C(=O)c1cc2cnc(Nc3ccc(-c4csc5c(=O)cc(N6CCOCC6)oc45)cc3)nc2n1C1CCCC1 | -50.8% (active)
COc1cc(CCNc2nc3cc(N)cc(N)c3nc2-c2ccccc2)cc(OC)c1 | 184%
Fc1ccccc1CSc1ncnc2nc[nH]c12 | 103%
O=C(Nc1sc2c(c1C(=O)O)CCCC2)c1cccc(C(F)(F)F)c1 | 91.1%
